# Experimental data taken from PubChem BioAssay (NCATS).
# Inconclusive results are not listed. Unmarked numbers belong to inactive results. Activity calls are given as the source filed them. The call rests on the fitted dose curve; in most records, active means well fitted inhibition curve with a large enough effect; inconclusive means small, poorly fitted or top-dose-only effect; inactive means no such curve, though single readings can be large or run the other way.
# Target: Cytochrome P450 3A4 (Homo sapiens) (UniProt P08684)
# Sequence (P08684 whole entry, looked up): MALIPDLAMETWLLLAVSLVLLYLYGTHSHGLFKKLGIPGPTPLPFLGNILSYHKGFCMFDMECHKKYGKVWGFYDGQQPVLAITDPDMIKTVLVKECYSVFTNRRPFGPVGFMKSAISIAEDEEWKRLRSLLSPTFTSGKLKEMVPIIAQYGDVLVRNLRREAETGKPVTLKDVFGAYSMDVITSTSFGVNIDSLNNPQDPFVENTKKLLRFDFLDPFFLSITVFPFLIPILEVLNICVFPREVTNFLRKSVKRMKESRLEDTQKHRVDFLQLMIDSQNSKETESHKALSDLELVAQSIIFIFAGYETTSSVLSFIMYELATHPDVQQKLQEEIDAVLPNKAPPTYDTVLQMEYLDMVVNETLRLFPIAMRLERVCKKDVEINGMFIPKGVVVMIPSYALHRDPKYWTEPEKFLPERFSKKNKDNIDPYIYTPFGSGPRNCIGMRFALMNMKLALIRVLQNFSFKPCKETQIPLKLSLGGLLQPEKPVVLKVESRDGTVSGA
# Assay: qHTS Assay for Inhibitors and Substrates of Cytochrome P450 3A4 (AID 884); further: nearly all actives have a fitted effect of over 50% in size
# Settings: recombinant CYP3A4, Luciferin-PPXE luminescence; series mostly up to 57.1 µM; activity change, negative = inhibition: at the top concentration
# Procedure: NIH Molecular Libraries Screening Centers Network [MLSCN]
# NIH Chemical Genomics Center [NCGC]
# The P450 gene superfamily is involved in the metabolism and clearance of xenobiotics. This assay used human CYP3A4 to measure the dealkylation of luciferin-6' phenylpiperazinylyl (Luciferin-PPXE; […]) to luciferin. The luciferin is then measured by luminescence after the addition of a luciferase detection reagent. Luciferin-PPXE concentration in the assay was equal to its KM for CYP3A4. Inhibitors and some substrates limit the production of luciferin, and decrease measured luminescence.
# NCGC Assay Protocol Summary:
# Two uL of enzyme and substrate mix (final concentrations: 20nM CYP3A4, 25uM Luciferin-PPXE, 200mM KPO4) were dispensed into a white, solid bottom 1536-well microtiter plate. 23nL of compound was transferred by a pin tool. The plate was incubated at RT for 10 min. Two uL of an NADPH regeneration solution (Promega supplied reagent) was dispensed and the reaction was allowed to continue for 60 min at RT. Then the reaction was stopped by reconstituted luciferin detection buffer. After another 20 min of incubation the plate was read on the ViewLux (Perkin Elmer) at 60 sec exposure and 2x2 binning. This protocol was carried out with Promega-Glo reagents and further information can be found at http://www.promega.com/tbs/tb325/tb325.pdf. Data were normalized to the to AC100 inhibition (57 uM ketoconazole).
# Keywords: P450, CYP3A4, Luciferase, MLSMR, MLSCN, NIH Roadmap, qHTS, NCGC
# On the % scale 0 is the no-effect control and ±100 the full control effect; potency means the concentration at half of the fitted maximal effect.
Structure (SMILES),Potency,"activity change, negative = inhibition"
COc1ccccc1CNc1ccnc(-c2ccoc2)n1,2.51 µM (active),
Clc1ccccc1-c1ccc2ncnc(NCc3cccnc3)c2c1,2 µM (active),
CCCn1c(C)nc2c(NCCCN(CC)CC)nc(C)nc21,,-9.87%
CC(=O)NCCNc1ncncc1-c1ccc(N(C)C)cc1,2 µM (active),
COc1ccc2[nH]cc(CCNc3ncncc3-c3ccc(N(C)C)cc3)c2c1,0.501 µM (active),
O=C(c1cnccn1)N1CCC2(CCCN(c3ccccc3)C2)CC1,1.58 µM (active),
Cc1nc(NCc2ccccc2)c2nc(-c3ccccc3)n(C3CCN(Cc4ccccc4)C3)c2n1 (stereo not given),3.98 µM (active),
CCCCNc1nc(C)nc2c1nc(-c1ccccc1)n2CCCN1CCCCC1C (stereo not given),6.31 µM (active),
COc1ccc(C(=O)N2CCC3(CCCN(Cc4ccncc4)C3)CC2)cc1,7.94 µM (active),
CCCn1c(-c2ccc(F)cc2)nc2c(NCCCN(C)C)nc(C)nc21,,-22.8%
CCCn1c(-c2ccc(F)cc2)nc2c(NCCCCN3CCCC3)nc(C)nc21,15.8 µM (active),
COc1ccc(CNc2ncnc3ccc(-c4ccccc4OC)cc23)c(OC)c1,2 µM (active),
Cn1c(=O)c(-c2ccc(Cl)cc2)nc2cnc(N3CCOCC3)nc21,,47%
CCN1CCCC1Cn1c(-c2ccccc2)nc2c(NC3CCCCC3)nc(C)nc21 (stereo not given),12.6 µM (active),
COc1ccccc1-c1cncnc1NCCc1cnc[nH]1,0.398 µM (active),
CCCn1c(-c2ccc(F)cc2)nc2c(NC(C)CCCN(CC)CC)nc(C)nc21 (stereo not given),10 µM (active),
CN(Cc1ccco1)c1ncnc2ccc(-c3cccnc3)cc12,3.98 µM (active),
Cc1nc(NCc2ccccc2)c2nc(-c3ccccc3)n(CCCN3CCCCC3C)c2n1 (stereo not given),5.01 µM (active),
c1cncc(CNc2nc(-c3ccoc3)nc3ccccc23)c1,7.94 µM (active),
COCCN(CCOC)c1nc(C)nc2c1nc(-c1ccccc1)n2CCCN1CCCCC1C (stereo not given),12.6 µM (active),

Structure (SMILES),Potency,"activity change, negative = inhibition"
CN(Cc1ccco1)c1ncncc1-c1cccc(C#N)c1,7.94 µM (active),
O=C(c1cc(C(F)(F)F)cc(C(F)(F)F)c1)N1CCC[C@@]2(CCN(Cc3ccncc3)C2)C1,0.501 µM (active),
COc1cccc(Nc2ncc3nc(C)c(=O)n(C4CC4)c3n2)c1,6.31 µM (active),
Cc1nc(N2CCOCC2)c2nc(-c3ccccc3)n(CCN3CCCCC3)c2n1,2.51 µM (active),
COc1ccc(CNc2cc(-c3ccccc3Cl)ncn2)c(OC)c1,6.31 µM (active),
Cn1c(=O)c(-c2cccc(C#N)c2)nc2cnc(Oc3ccccc3)nc21,,79.8%
c1cncc(CNc2ncnc3ccc(-c4ccoc4)cc23)c1,1.58 µM (active),
CCCn1c(C)nc2c(NCCCN(CCO)CCO)nc(C)nc21,,-28.1%
COc1ccc(-n2c(=O)c(-c3cn(C)c4ccccc34)nc3cnc(OC)nc32)cc1,1.58 µM (active),
CN1CCN(c2ncc3nc(-c4ccc(Cl)cc4)c(=O)n(Cc4cccs4)c3n2)CC1,,44%
Cc1nc(Nc2ccccc2)c2nc(-c3ccccc3)n(CCN3CCOCC3)c2n1,1.58 µM (active),
CCN(CC)CCCn1c(-c2ccccc2)nc2c(N3CCOCC3)nc(C)nc21,,-22.4%
N#Cc1cccc(-c2cncnc2NCc2cccs2)c1,1.26 µM (active),
Cn1c(=O)c(-c2cccs2)nc2cncnc21,7.94 µM (active),
CN(C)c1ccnc(-c2ccccc2C(F)(F)F)n1,,47.9%
CN(Cc1ccco1)c1ncncc1-c1ccccc1Cl,0.501 µM (active),
FC(F)(F)c1ccccc1-c1nc(NCCN2CCOCC2)c2ccccc2n1,7.94 µM (active),
COCC(=O)N1CCC2(CC1)CCN(C(c1ccccc1)c1ccccc1)CC2,,264%
COc1cccc(-c2cc(NCc3cccs3)ncn2)c1,7.94 µM (active),
COc1ccccc1CNc1ccnc(-c2ccc3c(c2)OCO3)n1,1.58 µM (active),
